BJeLR viability: BJeLR cell viability loss | BJeLR (HRASV12) viability, CellTiter-Glo ATP luminescence, 48 h | inhibition, % (no concentration beside the values) | 0.17% of 300,000 active | AID 1554; in the data active = inhibition above about 50%; inconclusive = no clear call, values can overlap the other calls
Autofluor counter: compound fluorescence in toxin protease inhibitor counterscreen; compound autofluorescence counterscreen, microsphere flow cytometry; hits give high values; fluorescence intensity (concentration not given with the values); 3.1% of 360,000 active; in the data active = fluorescence intensity above about 16000; inconclusive = no clear call, values can overlap the other calls
BoNT A protease: inhibitors of Botulinum neurotoxin A light chain protease; multiplex microsphere protease substrate cleavage, flow cytometry; 0.17% of 360,000 active; inhibition, % at 10 µM
Anthrax LF prot: anthrax lethal factor protease inhibition | AID 588501 | inhibition, % at 10 µM | multiplex microsphere protease cleavage assay, LF | 0.12% of 360,000 active | P15917
Target sequence (P15917 whole entry, looked up): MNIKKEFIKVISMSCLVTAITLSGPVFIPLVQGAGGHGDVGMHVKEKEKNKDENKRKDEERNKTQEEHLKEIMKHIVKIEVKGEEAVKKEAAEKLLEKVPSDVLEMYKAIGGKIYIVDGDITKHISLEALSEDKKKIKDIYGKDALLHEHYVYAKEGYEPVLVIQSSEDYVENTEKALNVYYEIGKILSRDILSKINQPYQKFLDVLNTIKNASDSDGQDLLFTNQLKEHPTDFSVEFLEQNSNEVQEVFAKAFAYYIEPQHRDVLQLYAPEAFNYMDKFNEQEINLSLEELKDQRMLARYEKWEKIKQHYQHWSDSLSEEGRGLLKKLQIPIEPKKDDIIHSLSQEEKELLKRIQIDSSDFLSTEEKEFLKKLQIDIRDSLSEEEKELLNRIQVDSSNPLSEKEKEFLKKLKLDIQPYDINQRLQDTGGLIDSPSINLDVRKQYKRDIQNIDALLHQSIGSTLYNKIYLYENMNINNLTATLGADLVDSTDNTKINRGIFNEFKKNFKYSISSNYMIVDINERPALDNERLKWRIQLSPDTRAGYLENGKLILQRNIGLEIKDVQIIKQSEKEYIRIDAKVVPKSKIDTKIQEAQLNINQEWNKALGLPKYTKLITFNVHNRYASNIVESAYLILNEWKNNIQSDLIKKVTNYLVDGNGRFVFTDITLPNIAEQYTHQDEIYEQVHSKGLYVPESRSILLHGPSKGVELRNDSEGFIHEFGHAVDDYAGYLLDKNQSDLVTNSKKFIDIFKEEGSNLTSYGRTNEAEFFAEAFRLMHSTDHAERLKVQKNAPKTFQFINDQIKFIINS
BoNT F protease: blocks Botulinum neurotoxin F light chain protease. Multiplex microsphere protease cleavage assay, flow cytometry. AID 588497. inhibition, % at 10 µM. 0.22% of 360,000 active; in the data active = inhibition above about 35%, passing the limit was not always enough; inconclusive = no clear call, values can overlap the other calls
Hits are given with their value; - = inactive; ? = inconclusive; . = no result shown. This is a sample that favours compounds with a hit; in the whole collection about 3.5% have one here. Cut-off read from the data, not from the text of the source, unless noted: active = inhibition above about 30%; inconclusive = no clear call, values can overlap the other calls; inactive = below that.

SMILES	BJeLR viability	Autofluor counter	BoNT A protease	Anthrax LF prot	BoNT F protease
CCCCCCOc1ccc(C(=O)n2cnc(N)n2)cc1	-	21741	-	-	-
COc1ccccc1NC(=O)CSc1nccc(=O)[nH]1	-	21630	?	-	-
CCC(=O)N1Cc2cc(C(=O)Nc3nccs3)nc(-c3cccc(-c4ccccc4OC)c3)c2[C@@H]1CCO	.	-	-	-	-
C=CCNC(=O)CCNS(=O)(=O)c1ccc(Br)cc1	.	22875	-	-	-
COCCNC(=O)CN(Cc1ccc(Cl)cc1)S(C)(=O)=O	-	20349	-	-	-
Cc1ccc(S(=O)(=O)N2CCC[C@H]2C(=O)NCc2ccccc2Cl)cc1	.	-	-	-	-
Cc1cc(C(=O)Nc2nnc(C3CCCCC3)s2)cs1	-	23418	?	-	-
CCOc1ccc(-c2nnc(SCC(=O)N(CC)CC)n2N)cc1	-	21180	-	-	-
C=CCn1c(SCC(=O)NCC2CCCO2)nc2scc(-c3ccco3)c2c1=O (stereo unspecified)	-	22083	?	-	-
COc1cccc(/C=N/n2c(CO)nc3ccccc32)c1OC	-	21345	?	-	-
COc1ccc(NC(=O)CN(Cc2ccccc2)S(C)(=O)=O)cc1	-	23289	-	-	-
COc1ccccc1NC(=O)CSc1nc(N)cc(N)n1	-	21327	-	-	-
Cn1c(CNC(=O)c2cccs2)nnc1SCC(=O)Nc1ccc(Cl)cc1	-	21585	?	-	-
COC(=O)C(CCSC)NC(=O)c1cn(-c2ccc(OC)cc2)c(=O)c2ccccc12 (stereo unspecified)	-	-	-	-	36
Cc1cccc(NC(=S)NNC(=S)NCc2ccccc2)c1	-	22617	-	-	-
O=C(O)CC(CC(=O)Nc1nncs1)c1ccccc1 (stereo unspecified)	-	-	-	-	-
CC1(C)CC(=O)C(C=NCC2CCNCC2)=C(O)C1	-	-	-	-	-
O=C(Cn1nnc(-c2cccs2)n1)N1CCc2ccccc2C1	-	21633	-	-	-
COc1ccc(C(=O)c2ccccc2C(=O)c2ccccc2)cc1	.	-	-	-	-
COc1ccc(NC(=O)c2c(C(F)(F)F)nn(C)c2Cl)cc1	-	-	-	-	-
COc1ccc(N/C(N)=N/c2nc(CSc3ccc(C)cc3)cc(=O)[nH]2)cc1	-	-	-	-	-
CCN(c1ccc(OC)cc1)S(=O)(=O)c1ccc2c(c1)CCN2C(=O)CCC(=O)O	-	16864	-	-	-
O=c1c2ccccc2cnn1-c1ccc2ccccc2c1	-	23123	-	-	-
CN(C)c1ccc(CN(C(=O)COc2ccccc2)C2CCS(=O)(=O)C2)cc1 (stereo unspecified)	-	16811	-	-	-
COc1cccc(NC(=O)n2ncc3c(C)cccc32)c1	53.9	-	-	-	-
SMILES	BJeLR viability	Autofluor counter	BoNT A protease	Anthrax LF prot	BoNT F protease
CC(=O)Nc1ccc(Nc2ncnc3c2cnn3-c2cccc(C)c2)cc1	-	19017	-	-	-
Cn1c(SCC(=O)Nc2ccc(N3CCOCC3)c(Cl)c2)nnc1C(O)c1ccccc1 (stereo unspecified)	-	-	-	-	-
Cc1ccc(C)c(NC(=O)CSc2nnc(CCCCCNC(=O)OC(C)(C)C)o2)c1	-	26977	-	-	-
CCOc1ccc(-n2c(=O)c3sccc3n(CC(=O)NCc3ccco3)c2=O)cc1	-	19457	-	-	-
CSc1nc2nccc(-c3ccc(Cl)cc3)n2n1	-	-	-	-	-
COc1ccc(-c2nnc(SCC(=O)OC3CCCCC3)o2)cc1OC	.	19136	-	-	-
O=C(NCC1CCCO1)C1CC(c2ccccc2Cl)=NO1 (stereo unspecified)	-	21967	-	-	-
CCOC(=O)c1c(C)n(Cc2ccco2)c2ccc(OC)cc12	-	-	-	-	-
O=C1NCCN/C1=C\C(=O)c1ccc(Br)cc1	-	.	.	.	.
Cn1c(SCC(=O)n2c3c(c4ccccc42)CCCC3)nnc1-c1ccccc1	-	22437	-	-	-
O=C(NCc1ccccc1)c1n[nH]nc1-c1ccccc1O	-	-	?	-	-
Cc1cc(/C=N\NC(=O)CC(=O)NC2CCCCC2)c(C)n1-c1ccc(Cl)c(Cl)c1	-	24080	-	-	-
CC(=O)c1cccc(NC(=O)CSc2nc3ccccc3c(=O)n2CCCN2CCOCC2)c1	.	-	-	-	-
COC(=O)CCCn1cc(CN(C)C2CN(Cc3cn(CCCC(=O)OC)nn3)S(=O)(=O)C2)nn1 (stereo unspecified)	.	-	-	-	-
C/C(=N\O)c1ccc(Cl)cc1Cl	-	-	-	-	-
CC[C@@]1(O)C(=O)OCc2c1cc1n(c2=O)Cc2cc3c(CN(C)C)c(O)ccc3nc2-1	85	-	-	-	-
CCc1c(C)nc(N)nc1N1N=C1SCC(=O)OC	-	-	-	-	-
O=C(c1ccc(S(=O)(=O)N2CCOCC2)cc1)N1CCN(c2ccc(F)cc2)CC1	-	-	-	-	-
Cc1ccc(S(=O)(=O)N2C[C@H]3C(=O)C[C@@H](c4ccccc4C)N(S(=O)(=O)c4ccc(C)cc4)[C@H]3C[C@H]2c2ccccc2)cc1	.	-	-	-	-
CN(C)Cc1c(OC(=O)c2ccc(N)cc2)ccc2ccccc12	.	-	-	-	-
CCOC(=O)c1cnc(-n2nc(C)cc2C)nc1N1CCOCC1	.	23062	-	-	-
O=[N+]([O-])c1ccc(C2CCCC/C2=N\OCc2cccc(F)c2)c([N+](=O)[O-])c1 (stereo unspecified)	-	23769	?	-	-
CC(C)(C)c1ccc(CC(=O)N2CCC2(C)C(=O)NCCC#N)cc1 (stereo unspecified)	.	-	-	-	-
CCOC(=O)c1[nH]c(C)c(C(=O)Nc2ccc(C)c(Cl)c2)c1C	-	21453	-	-	-
CC(C)C(Nc1ncnc2c1oc1ccccc12)C(=O)O (stereo unspecified)	-	-	-	-	-
SMILES	BJeLR viability	Autofluor counter	BoNT A protease	Anthrax LF prot	BoNT F protease
Cc1cccc(C)c1OCC(=O)N(Cc1ccc(Cl)cc1)C1CCS(=O)(=O)C1 (stereo unspecified)	-	-	-	-	-
CC(=O)C1=C(C)Nc2ncnn2C1c1ccccc1OCc1ccccc1 (stereo unspecified)	-	-	-	-	-
Cc1ccc(C(=O)NC(Cc2c[nH]c3ccccc23)C(=O)O)cc1 (stereo unspecified)	-	20051	?	-	-
COCCN(C(=O)CSc1nnc(C)n1-c1ccc(C)cc1)c1c(N)n(Cc2ccccc2)c(=O)[nH]c1=O	-	17749	-	-	-
CCCN1C(=O)C(Cc2nc3ccccc3c(=O)n2-c2ccccc2)c2ccccc21 (stereo unspecified)	-	-	-	-	-
CCOC(=O)c1sc2cccc(F)c2c1N	-	22763	?	-	-
O=C(Cn1nc(C(F)(F)F)c2c1CCC2)N1CCN(c2ccccc2)CC1	-	23434	-	-	-
CC(=O)c1ccc(NS(=O)(=O)c2cccc3cccnc23)cc1	.	-	-	-	-
Cc1ccc2cccc(CC(=O)NN)c2c1	.	-	-	-	-

Screening results from PubChem.
